Compound activity (PubChem BioAssay)
Cycloheximide cs: counter-screen for Shiga toxin inhibitors: cycloheximide protein synthesis inhibition; cell reporter, cycloheximide protein synthesis inhibition counterscreen; max response, %; hit rate 12% among 300,000; in the data active means max response mostly above about 13%, no sharp cut-off; inactive means mostly below about 14%; further: read at 38.3 µM for the half of the compounds with a filed dose; 0% is about no effect
Pf growth 96h: P. falciparum growth inhibition at 96 hour, primary screen for plastid delayed-death inhibitors; P. falciparum luciferase reporter growth, 96 h; Potency, µM (series often up to 28.7 µM), inactives show at the top dose activity change, negative = inhibition, actives largely listed as inhibitors; hit rate 6.9% among 320,000; AID 504834; further: potency means the concentration at half of the fitted maximal effect; on the % scale 0 is the no-effect control and ±100 the full control effect
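Delayed-death screen, second-generation endpoint: infected erythrocytes, 2% hematocrit, 0.05% parasitemia final; 96 hours at 37 C, 5% CO2; luciferase detection reagent; luminescence decrease equals reduced growth.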
Shiga inhibitor: blocks Shiga toxin action in Vero cells. Vero cells, Shiga toxin protein synthesis inhibition reporter. hit rate 9.2% among 290,000. inhibition, % at 38.7 µM; in the data active means inhibition mostly above about 28%, no sharp cut-off; inactive means mostly below about 43%; further: 0% is about no effect
HCMV inh: human cytomegalovirus inhibition. HFF cells, HCMV-luciferase reporter, 72 h; hits give low values. activity change, negative = inhibition, % at 57.5 µM. hit rate 4.5% among 410,000. AID 1259415; in the data active means activity change below about -60%; inconclusive means no clear call, values can overlap the other calls; inactive means above about -39%; further: on the % scale 0 is the no-effect control and ±100 the full control effect
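After 16 h attachment at 37C, HFF cells received test compound and HCMV-luciferase (1 PFU/cell); reporter luminescence read 72 h later, data normalized against buffer-only and known inhibitor Salinomycin.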
Pf growth 48h: inhibits P. falciparum growth in the first generation, 48 h. P. falciparum luciferase growth in erythrocytes, 48 h. Potency, µM (titrated, usually from 28.7 µM), inactives show at the top dose activity change, negative = inhibition, usual class: inhibitors. hit rate 5.9% among 310,000; further: potency means the concentration at half of the fitted maximal effect; on the % scale 0 is the no-effect control and ±100 the full control effect
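A one-generation exposure of luciferase-tagged malaria parasites in RPMI 1640/Albumax erythrocyte culture, 37 C and 5% CO2. Inhibition is inferred from decreased luminescence after adding detection reagent.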
The depositor's hits bear a star; ? = inconclusive; · = no result given; + = active, no number; [ ] = dose if it differs, or a comment. Sampled rows, rich in hits. Any-hit rate of the full collection: about 20%. Unless noted, the call rests on the fitted dose curve; in most records, active means well fitted inhibition curve with a large enough effect; inconclusive means small, poorly fitted or top-dose-only effect, or another doubt; inactive means no such curve, though single readings can be large or run the other way.

SMILES	Cycloheximide cs	Pf growth 96h	Shiga inhibitor	HCMV inh	Pf growth 48h
CC(NO)/C(=N\O)c1cccs1 (centres undefined)	-2	53%	-10	-17	·
O=C(Nc1ccccc1)N1CCN(c2ccccc2)CC1	·	·	·	-26	·
Clc1cccc(NCc2ccccc2)n1	-2	-27%[5.75 µM]	37	-31	13%
CCN(CC)S(=O)(=O)c1cccc(NC(=O)C2SC(=Nc3ccc(C)cc3C)C(C(=O)NC(C)COC)=C2N)c1 (centres undefined)	3	3.7µM*	18	·	·
Fc1ccc(Sc2ccccc2CNC2=NCCN2)cc1	-2	2.1µM*	-1	?	5.9µM*
CCOC(=O)C1=C(C)N(CCCC(=O)O)C(=O)NC1c1ccccc1OS(=O)(=O)c1ccc([N+](=O)[O-])cc1 (centres undefined)	·	·	·	-100*	·
Cc1ccccc1NC(=O)CSC1=Nc2ccccc2C2=NC(Cc3ccccc3)C(=O)N12 (centres undefined)	·	·	·	11	·
O=C(NNC(=S)Nc1ccc(F)c(Cl)c1)C1CC1	0	0%	-7	6	-20%
Cc1cc(NC(=O)c2c(Br)c(C)nn2C)no1	0	0%	39	2	-1%
CCc1ccc2nc3n[nH]c(N)c3cc2c1	45*	371%	75*	174	295%
CC(=O)Nc1ccc(OC(=O)c2ccccc2N)cc1	19*	1%	-53	0	6%
O=C(O)c1ccc(N/N=C/C=C/c2ccc([N+](=O)[O-])o2)cc1	12	?	44	-7	-1%
Cc1nc2sccn2c(=O)c1S(=O)(=O)Nc1ccc(N2CCOCC2)c(Cl)c1	0	?	-7	3	16%
C[C@@H]1CN([C@H](C)CO)C(=O)CCCn2nncc2CO[C@H]1CN(C)C(=O)OCc1ccccc1	·	·	·	-29	·
COc1ccc(S(=O)(=O)N2CCC3(CC2)OCCN3S(=O)(=O)c2ccc(OC)cc2)cc1	·	9.3µM*	·	?	?
O=C(c1cccs1)N1CCN(c2nc3c(F)cc(F)cc3s2)CC1	·	?	·	-23	-7%
CC1(C)SC2[C@@H](N=CN3CCCCCC3)C(=O)N2[C@H]1C(=O)O (some centres undefined)	·	17µM*	·	·	?
COC(=O)c1ccc(Cl)cc1NC(=O)N1CC(C)Oc2ccccc21 (centres undefined)	·	·	·	-13	·
CCC(Cc1ccccc1)NC(=O)CN(C)S(=O)(=O)c1ccc2c(c1)c(=O)n(C)c(=O)n2C (centres undefined)	-6	7.4µM*	-6	-21	·
N/C(=N\OC(=O)c1ccccc1Cl)c1cccc([N+](=O)[O-])c1	37*	-26%	52*	51	284%
COc1ccccc1NC(=O)Nc1nc(CC(=O)N2CCN(c3ccccc3)CC2)cs1	·	?	·	-6	12µM*
CCN1CCN(c2ncnc3c2cnn3-c2cccc(C)c2)CC1	·	·	·	0	·
O=C(COC(=O)c1ccccc1Br)NCCN1C(=O)CSC1=O	20*	53%	109*	-11	81%
COC(=O)CN(C(=S)Nc1ccccc1)C1CC(=O)N(c2ccc(OC)cc2)C1=O (centres undefined)	12	34%	-14	4	1%
Cc1cc(C(=O)Nc2cc(C(C)(C)C)on2)c(C)o1	39*	104%	48	19	123%
SMILES	Cycloheximide cs	Pf growth 96h	Shiga inhibitor	HCMV inh	Pf growth 48h
Cc1ccc(NC(=O)c2ccc(=O)[nH]n2)cc1S(=O)(=O)Nc1ccc(SC(F)F)cc1	·	·	·	0	·
CCOC(=O)COc1ccc2nsnc2c1Cl	-3	49%	-2	27	19%
Cc1cccc(NC(=S)Nn2cnnc2)c1C	38*	?	2	?	30%
Cn1ncc([N+](=O)[O-])c1C(=O)Nc1ccccc1Cl	-4	?	-27	-25	47%
CC(C)CC(C(=O)NC1CCCC1)N(Cc1cccs1)C(=O)c1snc(C(N)=O)c1N (centres undefined)	-4	4%	8	2	?
COC(=O)[C@H]1[C@H](CO)[C@H]2Cn3c(cccc3=O)[C@H]2N1Cc1ccccc1Cl	·	·	·	18	·
Cc1c(C(=O)NC(=S)NCC(C)C)oc2ccccc12	17*	40%	35	-4	26%
CNC(=S)N/N=C(\C)c1ccccc1	7	?	75	-97*	54%
O=C(COc1ccc(Cl)cc1)N/N=C/c1cccc2cccnc12	-2	42%	-35	30	21%
COc1ccccc1N1CCN(C(=O)c2nn(-c3ccccc3OC)c(=O)c3ccccc23)CC1	-1	?	-14	46	9.3µM*
O=C(CSc1nccc(=O)[nH]1)Nc1ccc(F)c([N+](=O)[O-])c1	-3	-9%	-3	52	-18%
Nc1cccn2c(-c3ccc(Cl)cc3)cnc12	47*	207%	197*	126	234%
Cc1occc1C(=O)NNC(=S)NC(=O)COc1ccc(Cl)cc1Cl	26*	0%	42	4	3%
